14 compounds from PubChem BioAssay (NCI) can be followed below.

Some test systems named below: NCI-H23 lung; NCI-H226 lung; NCI-H322M lung; HOP-62 NSCLC; NCI-H460 lung; HOP-92 NSCLC; NCI-H522 lung; A549/ATCC NSCLC; 786-0 renal; COLO 205 colon.
Experiment in all cases: NCI-60 one-dose screen, 48 h (100 = growth as untreated, 0 = no growth, -100 = all killed)
Common to all, as to settings: 10 µM unless noted

Each structure is given as a SMILES string. Compounds without any hit were thinned out: in the full panel of roughly 83,000, 20% have a hit.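 48-hour exposure, single concentration, 96-well plates; percent growth endpoint where 0 means no net growth. Active: below 10.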 Unmarked numbers belong to inactive results. Calls of active or inactive are those of the source.

In the case of `O=c1c2sc3ncccc3c2nnn1-c1ccccc1`, the growth in the assay with NCI-H23 lung is 99.1%; in the assay with NCI-H226 lung it was 100%; in the assay with NCI-H322M lung, 114%; with HOP-62 NSCLC it was 105%; in the assay with NCI-H460 lung, 106%; with HOP-92 NSCLC it was 97.5%. Further, the growth in the assay on NCI-H522 lung is 111%; in the assay on A549/ATCC NSCLC, 102%; in the assay on 786-0 renal it was 100%; in the assay on COLO 205 colon, 114%.

For the compound `CC(NNC(C)c1ccccc1)c1ccccc1` (stereo not given), the growth was 103% in the assay with NCI-H23 lung; 98.8% in the assay with NCI-H226 lung; 122% with NCI-H322M lung; 105% with HOP-62 NSCLC; 106% in the assay with NCI-H460 lung; 96.4% in the assay on HOP-92 NSCLC. The growth was 93.9% with NCI-H522 lung, 104% in the assay with A549/ATCC NSCLC, 109% with 786-0 renal and 105% with COLO 205 colon.

Turning to `COC(=O)c1cccc2c1N(C)c1c(cccc1C(=O)OC)CC2`, the growth was 104% with NCI-H23 lung; 112% with NCI-H226 lung; 111% with NCI-H322M lung; 107% with HOP-62 NSCLC; 117% with NCI-H460 lung; 96.4% in the assay on HOP-92 NSCLC. Moreover, the growth in the assay on NCI-H522 lung is 96.1%; with A549/ATCC NSCLC, 112%; in the assay on 786-0 renal, 108%; with COLO 205 colon, 102%.

For the compound `CC1(c2ccc(Cl)cc2)OC(=O)CC(=O)O1`, the growth in the assay with NCI-H23 lung is 95.9%; with NCI-H226 lung it was 104%; in the assay with NCI-H322M lung it was 109%; in the assay on HOP-62 NSCLC, 102%; in the assay with NCI-H460 lung it was 110%; in the assay with HOP-92 NSCLC it was 103%. Besides, the growth was 90.1% with NCI-H522 lung, 99.1% in the assay with A549/ATCC NSCLC, 111% in the assay on 786-0 renal and 109% in the assay with COLO 205 colon.

In the case of `ClC(Cl)c1nc(-c2cccnc2)n2nc(-c3ccccc3)cc2n1`, the growth in the assay on NCI-H23 lung was -39.3% (active); in the assay with NCI-H226 lung, 66.2%; with NCI-H322M lung it was 46.2%; in the assay with HOP-62 NSCLC it was 5.17% (active); in the assay with NCI-H460 lung it was -32.5% (active); in the assay with HOP-92 NSCLC, -0.78% (active). The growth was -20.3% (active) with NCI-H522 lung, -16.8% (active) in the assay with A549/ATCC NSCLC, 82.3% with 786-0 renal and -52.6% (active) with COLO 205 colon.

Regarding `C=C1CCC2C3(C)COC(c4ccccc4)OC3CCC2(C)C1/C=C/C1=CCOC1=O` (stereo not given), the growth is 74.6% in the assay on NCI-H23 lung; 85.8% in the assay with NCI-H226 lung; 64.3% in the assay on NCI-H322M lung; 113% in the assay with HOP-62 NSCLC; 93.6% in the assay on NCI-H460 lung; 68.4% in the assay on HOP-92 NSCLC. Moreover, the growth in the assay on NCI-H522 lung was 63.6%; in the assay with A549/ATCC NSCLC it was 43.5%; in the assay on 786-0 renal, 94.3%; with COLO 205 colon it was 17.4%.

For the compound `c1ccc(-c2cn(-c3ccccc3)c(-c3ccccc3)n2)cc1`, the growth was 77.6% in the assay on NCI-H23 lung; 93.4% in the assay on NCI-H226 lung; 104% with NCI-H322M lung; 82% with HOP-62 NSCLC; 89.5% in the assay with NCI-H460 lung; 69.4% in the assay on HOP-92 NSCLC. Moreover, the growth in the assay with NCI-H522 lung is 73.9%; with A549/ATCC NSCLC it was 48%; with 786-0 renal, 71.5%; in the assay on COLO 205 colon, 95.2%.

For `C=C(C)[C@@H]1C[C@@H]2Cc3cc(Cl)ccc3N1O2`, the growth was 99.8% in the assay with NCI-H23 lung; 101% with NCI-H226 lung; 111% in the assay with NCI-H322M lung; 93.4% in the assay on HOP-62 NSCLC; 102% in the assay on NCI-H460 lung; 25.2% in the assay with HOP-92 NSCLC. Besides, the growth with NCI-H522 lung was 116%; in the assay with A549/ATCC NSCLC, 95.4%; in the assay on 786-0 renal, 102%; in the assay on COLO 205 colon, 105%.

In the case of `O=C(C1=Cc2cc3ccccc3n2Cc2cnnn21)c1ccccc1`, the growth is 73.6% in the assay on NCI-H23 lung; 78.1% with NCI-H226 lung; 80.6% with NCI-H322M lung; 39.2% in the assay with HOP-62 NSCLC; 30.9% in the assay on NCI-H460 lung; 55.1% with HOP-92 NSCLC. The growth was 9.68% (active) in the assay on NCI-H522 lung, 58.5% in the assay with A549/ATCC NSCLC, 69.1% with 786-0 renal and 58.8% with COLO 205 colon.

For `COc1ccc(S(=O)(=O)Nc2cc(/C=C\c3cc(OC)c(OC)c(OC)c3)cc(OC)c2OC)cc1`, the growth in the assay on NCI-H23 lung was 36.2%; with NCI-H226 lung it was 35.2%; with NCI-H322M lung, 27.1%; with HOP-62 NSCLC, 52.9%; with NCI-H460 lung, 8.41% (active); in the assay on HOP-92 NSCLC, 20.1%. For the same compound, the growth in the assay on NCI-H522 lung is -21.4% (active); with A549/ATCC NSCLC, 21.2%; with 786-0 renal, 14%; with COLO 205 colon, -62.4% (active).

`O=C1c2c(Cl)c(Cl)c(Cl)c(Cl)c2C(=O)C2(Cl)CC=CCC12Cl` (stereo not given): the growth is 10% with NCI-H23 lung; 73% with NCI-H226 lung; 72.6% in the assay with NCI-H322M lung; -90.2% (active) with HOP-62 NSCLC; 50.3% in the assay on NCI-H460 lung; -58.1% (active) in the assay on HOP-92 NSCLC. The growth in the assay on NCI-H522 lung is -80.7% (active); in the assay with A549/ATCC NSCLC, 74.1%; with 786-0 renal it was 0.0645% (active); in the assay on COLO 205 colon it was -77.3% (active).

`NNc1cccc(/C=C/c2ccccc2)cc1=O`: the growth with NCI-H23 lung was 73.1%; in the assay with NCI-H226 lung, 83%; in the assay on NCI-H322M lung it was 71.1%; in the assay with HOP-62 NSCLC, 71.1%; in the assay with NCI-H460 lung, 27.5%; in the assay on HOP-92 NSCLC, 59.8%. Also, the growth in the assay with NCI-H522 lung is 57.7%; with A549/ATCC NSCLC, 64.6%; in the assay with 786-0 renal, 69.1%; with COLO 205 colon, 70.6%.

With `COc1ccc(-c2nc(-c3nc4cc(C)c(C)cc4[nH]3)cc3c2[nH]c2ccccc23)cc1`, the growth in the assay with NCI-H23 lung was 60.1%; with NCI-H226 lung, 95.8%; in the assay on NCI-H322M lung it was 84%; in the assay with HOP-62 NSCLC, 58.4%; in the assay on NCI-H460 lung, 42.2%; in the assay on HOP-92 NSCLC it was 52.3%. Also, the growth in the assay on NCI-H522 lung was 72.5%; in the assay on A549/ATCC NSCLC it was 43.2%; in the assay on 786-0 renal, 6.87% (active); in the assay on COLO 205 colon, 41.9%.

Take `CC(=O)Nc1ccc(/C=C/C(=O)c2ccccc2)cc1`: the growth in the assay on NCI-H23 lung is 102%; with NCI-H226 lung, 102%; in the assay with NCI-H322M lung, 120%; in the assay with HOP-62 NSCLC, 97.1%; with NCI-H460 lung, 105%; in the assay on HOP-92 NSCLC, 74.7%. Also, the growth was 68.1% with NCI-H522 lung, 92.6% in the assay with A549/ATCC NSCLC, 98.5% in the assay with 786-0 renal and 112% in the assay on COLO 205 colon.
